SMN2 splice enh = enhancers of SMN2 splice variant expression | hit rate 2.8% among 210,000 | Potency, µM (titrated, usually from 46.1 µM), usual class: activators | HEK293 SMN2-luciferase splicing reporter, luminescence, 30-36 h; further: nearly all actives have a fitted effect of over 55% in size
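qHTS luciferase splicing reporter: luminescence rises when SMN2 exon 7 is included in transfected HEK293 cells. Compound exposure lasted 30-36 h at 37C, with 4.5 mM final sodium butyrate as control, followed by a ONE-Glo read.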
ELG1 genotoxic = genotoxicity induction in ELG1-luciferase HEK293T cells; HEK293T ELG1-luciferase reporter, luminescence, 16 h; hit rate 1.3% among 330,000; AID 504466; Potency, µM (titrated, usually from 46 µM), hits mostly activators; further: nearly all actives have a fitted effect of over 60% in size
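Screening used a luciferase reporter fused to human ELG1 in HEK293T cells. Luminescence was read on a CCD plate imager after 16 hr exposure and 30 min ONE-Glo incubation.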
KinaseGlo FLuc = blocks Kinase-Glo luciferase, a counter-screen artifact. Q27757. Potency, µM (highest dose often 38.3 µM), most hits filed as inhibitors. AID 1379. hit rate 0.28% among 200,000. Kinase-Glo luciferase, ATP luminescence, 8 min; further: nearly all actives have a fitted effect of over 60% in size
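Compounds were added to a substrate mix at pH 7.2 (50 mM imidazole, 10 uM ATP, within the enzyme's linear range), followed by Kinase-Glo detection reagent; luminescence was measured after 8 minutes at ambient temperature.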
FLuc counter = counter-screen for miR-21 project: firefly luciferase inhibitors or activators. Potency, µM (top dose mostly 57.5 µM), hits mostly inhibitors. purified FLuc, Km substrates, luminescence inhibition. P08659. hit rate 6.9% among 360,000; further: nearly all actives have a fitted effect of over 55% in size
Target sequence (P08659 whole entry, looked up): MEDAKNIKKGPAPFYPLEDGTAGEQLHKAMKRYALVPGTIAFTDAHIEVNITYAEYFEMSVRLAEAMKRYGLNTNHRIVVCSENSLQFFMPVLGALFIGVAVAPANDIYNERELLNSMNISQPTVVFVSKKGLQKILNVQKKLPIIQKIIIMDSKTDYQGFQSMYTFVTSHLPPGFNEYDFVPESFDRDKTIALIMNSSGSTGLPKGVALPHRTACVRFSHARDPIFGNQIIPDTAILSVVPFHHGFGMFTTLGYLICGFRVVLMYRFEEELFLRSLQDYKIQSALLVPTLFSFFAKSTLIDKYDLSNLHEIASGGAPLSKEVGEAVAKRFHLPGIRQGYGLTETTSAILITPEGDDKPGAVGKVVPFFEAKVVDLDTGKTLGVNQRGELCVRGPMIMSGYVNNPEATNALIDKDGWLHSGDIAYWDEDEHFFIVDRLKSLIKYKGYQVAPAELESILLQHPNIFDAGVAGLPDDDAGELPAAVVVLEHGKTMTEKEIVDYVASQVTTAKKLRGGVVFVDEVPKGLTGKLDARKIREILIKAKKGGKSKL
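Purified P. pyralis luciferase (10nM final) with 10uM D-luciferin and 10uM ATP (Km levels) in 50mM Tris acetate pH 7.5, 10mM Mg acetate, 0.01% Tween-20, 0.05% BSA; qHTS 6-point titration, ~60 µM downward; luminescence read.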
NPC1 prom act = NPC1 promoter activation | Huh7 NPC1 promoter luciferase reporter, 24 h | Potency, µM (doses to about 9.22 µM), usual class: activators | hit rate 2.4% among 320,000 | AID 485313; further: nearly all actives have a fitted effect of over 60% in size
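Huh7 cells stably carrying NPC1 promoter–luciferase, plated in Opti-MEM with 10% FBS for 2 h, were exposed to compound in DMSO for 24 h at 37 °C; luciferase reagent was added for 10 min and luminescence read.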
Rab9 promoter act = activates the Rab9 promoter; hit rate 2.8% among 320,000; AID 485297; Potency, µM (doses to about 9.22 µM), most hits filed as activators; Huh7 Rab9 promoter-luciferase reporter, luminescence, 24 h; further: nearly all actives have a fitted effect of over 60% in size
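Rab9 promoter-driven luciferase in stably transfected Huh7 cells; 1500 cells/well rested 2 h, exposed to compound in DMSO for 24 h at 37 °C, 5% CO2. Luminescence read 10 min after adding luciferase reagent at ambient temperature.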
Hits are given with their value; [ ] = dose if it differs, or a comment. Most compounds without a hit are left out; they make up all but 7.5% or so of the library. The call rests on the fitted dose curve; in most records, active means well fitted curve in the direction sought with a large enough effect; inconclusive means small, poorly fitted or top-dose-only effect, or another doubt; inactive means no such curve, though single readings can be large; an effect the other way counts as inactive or inconclusive.

Results for COc1ccccc1N1CCN(/N=C/c2cccc(OC)c2O)CC1 ?
SMN2 splice enh: 25µM; ELG1 genotoxic: inconclusive; KinaseGlo FLuc: inactive; FLuc counter: 7.6µM; NPC1 prom act: inconclusive; Rab9 promoter act: inconclusive

Results for CN(C)c1ccc(NC(=O)/C=C/c2c(Cl)cccc2Cl)cc1 ?
SMN2 splice enh: inconclusive; ELG1 genotoxic: inactive; KinaseGlo FLuc: inactive; FLuc counter: 8.5µM; NPC1 prom act: inactive; Rab9 promoter act: inactive

What do the screens show for `Cc1nc(-c2ccc([N+](=O)[O-])cc2)sc1C(=O)O`?
ELG1 genotoxic: inconclusive; KinaseGlo FLuc: inactive; FLuc counter: 27µM; NPC1 prom act: inactive; Rab9 promoter act: inconclusive

Results for Brc1ccc(-c2nc(-c3ccncc3)no2)cc1 ?
ELG1 genotoxic: inconclusive; FLuc counter: 2.4µM; NPC1 prom act: 2.2µM; Rab9 promoter act: 3.2µM

What do the screens show for `Clc1ccccc1-c1nnc(-c2cccnc2)o1`?
ELG1 genotoxic: 23µM; FLuc counter: 15µM; NPC1 prom act: 4µM; Rab9 promoter act: inconclusive

What do the screens show for `O=C(Nn1c(O)c(C=C2N=c3ccccc3=N2)sc1=S)c1ccccc1Cl`?
SMN2 splice enh: inactive; ELG1 genotoxic: inactive; KinaseGlo FLuc: inactive; FLuc counter: 15.1µM; NPC1 prom act: inactive; Rab9 promoter act: inactive

Results for CCOc1ccc(-c2nc(SCC(=O)Nc3ccc4c(c3)OCCO4)c(-c3ccc(F)cc3)[nH]2)cc1 ?
SMN2 splice enh: inactive; FLuc counter: inactive

Results for Cc1ccc(NC(=O)NC2CCCCCCC2)cc1C ?
ELG1 genotoxic: inconclusive; FLuc counter: 7.6µM; NPC1 prom act: 4µM; Rab9 promoter act: 3.5µM

How did COc1ccc(CCNC(=O)c2ccccc2)cc1 do in these assays?
ELG1 genotoxic: inactive; FLuc counter: inconclusive; NPC1 prom act: inactive; Rab9 promoter act: inactive

Results for COc1ccc(OC)c2c1C(=O)c1ccccc1C2=O ?
SMN2 splice enh: inactive; ELG1 genotoxic: inactive; KinaseGlo FLuc: inactive; FLuc counter: inactive; NPC1 prom act: inactive; Rab9 promoter act: inactive

How did Cc1ccc(CN(C)C(=O)CSc2nnc3n2CCCCC3)c(C)c1 do in these assays?
ELG1 genotoxic: inactive; FLuc counter: inactive; NPC1 prom act: inactive; Rab9 promoter act: inactive

What do the screens show for `O=C(/C=C/c1c(F)cccc1Cl)Nc1nc2ccccc2[nH]1`?
SMN2 splice enh: 7.1µM; ELG1 genotoxic: inconclusive; KinaseGlo FLuc: inactive; FLuc counter: inactive; NPC1 prom act: 3.2µM; Rab9 promoter act: 2.8µM

How did O=[N+]([O-])c1ccc(-c2cnc3ccccc3n2)cc1 do in these assays?
ELG1 genotoxic: inconclusive; FLuc counter: inconclusive; NPC1 prom act: 3.16µM; Rab9 promoter act: inconclusive

How did CC(C)Oc1cccc(C(=O)Nc2ccc(-c3nc4cc(Cl)cc(Cl)c4o3)cc2)c1 do in these assays?
SMN2 splice enh: inactive; FLuc counter: inactive

Results for Cc1ccc(NC(=O)N2CCCC2C(=O)Nc2ccc3c(c2)OCCO3)cc1 (stereo not drawn) ?
ELG1 genotoxic: inconclusive; FLuc counter: inactive; NPC1 prom act: inactive; Rab9 promoter act: inactive

What do the screens show for `O=C(Cc1ccccc1)Nc1ccc(Cl)cn1`?
ELG1 genotoxic: inconclusive; FLuc counter: inactive; NPC1 prom act: inactive; Rab9 promoter act: inactive

Results for CCN(CC(=O)Nc1c(F)cccc1F)C(=O)C1CC1C (stereo not drawn) ?
ELG1 genotoxic: inactive; FLuc counter: inactive; NPC1 prom act: inactive; Rab9 promoter act: inactive

How did Cc1cccc(NC(=O)Nc2ccc([N+](=O)[O-])cc2)n1 do in these assays?
SMN2 splice enh: inactive; ELG1 genotoxic: inactive; KinaseGlo FLuc: inactive; FLuc counter: inactive; NPC1 prom act: inconclusive; Rab9 promoter act: 2.2µM

How did Oc1ccc(C=Nc2ccccc2-c2nc3ccccc3[nH]2)cc1 do in these assays?
SMN2 splice enh: 13µM; ELG1 genotoxic: inactive; KinaseGlo FLuc: inactive; FLuc counter: 27µM; NPC1 prom act: inconclusive; Rab9 promoter act: inactive

What do the screens show for `CCOC(=O)c1c(/N=C/N(C)C)sc(/C=N/Nc2ccccc2)c1-c1ccccc1Cl`?
ELG1 genotoxic: inactive; FLuc counter: 12µM; NPC1 prom act: inactive; Rab9 promoter act: inactive

How did C=CCN=C1NN=C(c2cc(C)n(CC=C)c2C)CS1 do in these assays?
SMN2 splice enh: inactive; ELG1 genotoxic: inconclusive; KinaseGlo FLuc: inconclusive; FLuc counter: 0.34µM; NPC1 prom act: inactive; Rab9 promoter act: inactive

What do the screens show for `COc1ccccc1N1C(=O)N(CC(=O)C(C)(C)C)c2ccccc2S1(=O)=O`?
ELG1 genotoxic: inactive; FLuc counter: inactive; NPC1 prom act: inactive; Rab9 promoter act: inactive

Results for COCn1c(-c2ccc(OC)c(OC)c2)nc2ccccc21 ?
SMN2 splice enh: inactive; ELG1 genotoxic: inconclusive; KinaseGlo FLuc: inactive; FLuc counter: 10.7µM; NPC1 prom act: inconclusive; Rab9 promoter act: 3.55µM

Results for CC(C)Oc1cccc(C(=O)NC(=S)Nc2cccnc2)c1 ?
SMN2 splice enh: inconclusive; ELG1 genotoxic: inconclusive; KinaseGlo FLuc: inactive; FLuc counter: inconclusive; NPC1 prom act: inconclusive; Rab9 promoter act: inconclusive

What do the screens show for `CC(C)(C)C1CCc2nc(NC(=O)COc3ccc(F)cc3)sc2C1` (stereo not drawn)?
FLuc counter: inactive

What do the screens show for `O=C(CSc1ccccc1C(=O)NCc1ccccc1)NC1CCCCCCC1`?
SMN2 splice enh: inactive; ELG1 genotoxic: inactive; KinaseGlo FLuc: inactive; FLuc counter: 24µM; NPC1 prom act: inactive; Rab9 promoter act: inactive

How did CCc1ccc(C(C(=O)NC2CCCC2)N(Cc2cccnc2)C(=O)c2csnn2)cc1 (stereo not drawn) do in these assays?
ELG1 genotoxic: inactive; FLuc counter: inactive; NPC1 prom act: inactive; Rab9 promoter act: inactive

What do the screens show for `CC(C)Oc1ccc(C(=O)Nc2ccc(N(C)C)cc2)cc1`?
ELG1 genotoxic: 4.1µM; FLuc counter: 3.4µM; NPC1 prom act: inactive; Rab9 promoter act: inactive

How did CC(C)(C)c1ccc(-c2cc(-c3ccccc3O)[nH]n2)cc1 do in these assays?
ELG1 genotoxic: 0.58µM; FLuc counter: 0.757µM; NPC1 prom act: 0.316µM; Rab9 promoter act: 0.282µM

What do the screens show for `Cc1ccsc1/C=N/NC(=O)C(O)c1ccccc1` (stereo not drawn)?
ELG1 genotoxic: inactive; FLuc counter: inactive; NPC1 prom act: inactive; Rab9 promoter act: inactive

What do the screens show for `O=C(/C=C/c1ccc(Cl)c(C(F)(F)F)c1)N1CCN(c2ccccn2)CC1`?
ELG1 genotoxic: inactive; FLuc counter: inactive; NPC1 prom act: inactive; Rab9 promoter act: inactive

Results for O=C(N/N=C1\C/C(=N\NC(=O)c2ccncc2)c2ccccc21)c1ccncc1 ?
ELG1 genotoxic: inactive; KinaseGlo FLuc: inconclusive; FLuc counter: 4.8µM; NPC1 prom act: inactive; Rab9 promoter act: inactive

How did COc1ccc2nc3c(cc2c1)c(NC(=O)c1cccs1)nn3CC(C)C do in these assays?
SMN2 splice enh: inactive; ELG1 genotoxic: inactive; KinaseGlo FLuc: inactive; FLuc counter: 7.57µM; NPC1 prom act: inactive; Rab9 promoter act: inactive

What do the screens show for `CCS(=O)(=O)c1ccc2oc(Nc3ccccc3Br)nc2c1`?
ELG1 genotoxic: 10µM; FLuc counter: 9.5µM; NPC1 prom act: 2.5µM; Rab9 promoter act: 2µM
